Our source for the inhibition values is PubChem BioAssay AID652010 (The Scripps Research Institute Molecular Screening Center, 2013).

Screen size: about 370,000 compounds; about 4,100 (1.1%) were called active. This excerpt belongs to a sample that is enriched for actives. A number with no mark means an inactive call.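 How the source made its calls: active means inhibition above the mean over all tested compounds plus 3 SD (cut at about 3.6% in these data); inactive means the rest.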

The nature of this assay: relief of DAX-1 repression of SF-1 activity – cell-based, luminescence, SF-1 (NR5A1), full-length DAX-1, primary screen (AID 652010).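 Further: 0% = DAX-1 cells with DMSO and 100% = cells lacking DAX-1 with DMSO.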 The conditions noted are these: HEK293T StAR-luciferase reporter, SF-1/DAX-1 repression relief; at 6.8 µM; stronger effect = higher value.
As a reminder, the inhibition is the drop in the measured response relative to a control, in per cent. In the case of `CC(=O)Nc1nc2ncccn2c1-c1ccc(C(F)(F)F)cc1`, the inhibition was -0.41%.

Turning to `CSCCC(NC(=O)c1ccco1)C(=O)NCCc1ccc(F)cc1` (configuration not stated), the inhibition was 0.47%.

Take `COC(=O)C[C@@H]1CC[C@@H]2[C@@H](COc3ccc(NC(=O)Nc4ccc(F)c(F)c4)cc3C(=O)N2C)O1`: the inhibition was -1.81%.

In the case of `Cc1cc2oc(C(=O)Nc3c(C)n(C)n(-c4ccccc4)c3=O)c(C)c2cc1Cl`, the inhibition is -0.22%.

In the case of `COc1cccc(CNC(=O)[C@H]2CCCN2C(=O)[C@H]2CCCN2C(=O)c2cc(F)cc(F)c2)c1`, the inhibition was 0.51%.

Consider `Cc1ccc2nc(-c3cccnc3)c(NC3CCCC3)n2c1`, for which the inhibition was -0.53%.

Take `COc1cccc(Nc2nnc(SCC(=O)N3CC(C)OC(C)C3)s2)c1` (configuration not stated): the inhibition is 0.08%.

As for `COC(=O)C1CN(Cc2cn(Cc3ccc(F)cc3)nn2)CCS(=O)(=O)N1Cc1ccc(Cl)cc1` (configuration not stated), the inhibition was -0.95%.

As to `O=C(NCCOc1ccccc1)c1ccccc1F`, the inhibition was 6.99% (active).

Turning to `O=C(NC1CCC1)c1ccc(C#CC2CC2)cn1`, the inhibition is 3.08%.

In the case of `Cc1ccnc(NC(=O)C(C)N2C(=O)c3ccccc3C2=O)c1` (configuration not stated), the inhibition is -0.27%.

As for `COc1ccccc1C(=O)N1C(CC(=O)Nc2ccccc2C)C(=O)NC2CCCCC21` (configuration not stated), the inhibition is -0.35%.

As to `Cc1[nH]nc(-c2ccc(OCc3cnn(-c4ccccc4)c3)cc2O)c1Oc1ccc(Cl)cc1`, the inhibition was -0.45%.

Take `CN(C)CC(=O)N[C@@H]1C[C@@H]2O[C@H](CO)CC[C@@H]2O[C@@H]1CCc1ccc(C#Cc2ccccc2)cc1`: the inhibition was -1.24%.

For `Cc1nc2ccc(S(=O)(=O)N(C)CC(=O)NC(C)c3ccccc3)cc2s1` (configuration not stated), the inhibition is -0.1%.

For the compound `O=C(COC(=O)Cc1ccccc1F)NCCc1ccccc1`, the inhibition was 1.4%.

On to `O=C1Nc2ccccc2C1=NN=Cc1ccco1`, for which the inhibition was -1.23%.

As for `COc1ccc(Nc2ccc3ccccc3c2)cc1`, the inhibition is 3.94% (active).

On to `COC(=O)[C@]12C[C@H](CC(=O)NCc3ccccc3)C(=O)N(CCC3=CCCCC3)C1=C[C@H](C(C)C)O[C@@H]2C1CC1`, for which the inhibition was -1.17%.

Consider `O=C(N[C@H](Cc1ccccc1)C(=O)N1CCCN(Cc2cccs2)CC1)[C@H]1O[C@@H](n2ccc(=O)[nH]c2=O)[C@H](O)[C@@H]1O`, for which the inhibition was 1.64%.

As to `O=C(NCC(=O)N1CCCC(C(F)(F)F)C1)c1ccccc1F` (configuration not stated), the inhibition was 4.23% (active).

Turning to `CC1CN/C(=C\C(=O)c2ccc(Br)cc2)C(=O)N1` (configuration not stated), the inhibition is 4.26% (active).

Take `O=C(NC1CCCCCC1)C1CCN(C(=O)c2ccc(Cl)cc2)CC1`: the inhibition was -1.38%.

Consider `CC(C)(C)NC(=O)Cn1cnc2cc([N+](=O)[O-])ccc2c1=O`, for which the inhibition is 0.18%.

On to `CC1CCCN(CC(O)COc2ccc3c(c2)OCO3)C1` (configuration not stated), for which the inhibition is 0.13%.

On to `c1csc(-c2nnc(SCc3nc4ccccc4[nH]3)o2)c1`, for which the inhibition is -0.62%.

In the case of `Nn1c(SCC(=O)Nc2ccc(S(N)(=O)=O)cc2)nnc1-c1n[nH]c2c1CCC2`, the inhibition was 0.11%.

`COC(=O)c1cc(S(=O)(=O)N2CCN(c3ccccc3C)CC2)cn1C`: the inhibition is -1.02%.

As to `COc1ccc(CN2CCCC(C(=O)c3ccc(Cl)cc3)C2)cc1Cn1cncn1` (configuration not stated), the inhibition was 0.63%.

For the compound `O=C(NCCCc1ccccc1)c1cc(COc2c(F)cccc2F)on1`, the inhibition is 1.02%.

As for `O=C(O)c1ccc(N/N=C/c2cn(-c3ccccc3)nc2-c2cccs2)cc1`, the inhibition is 6.23% (active).

For `C[C@H]1[C@H](c2ccccc2)Oc2cc(Br)ccc2S(=O)(=O)N1Cc1cccc(F)c1`, the inhibition is -0.98%.

Take `O=C(CSc1nnc(COc2ccccc2)n1Cc1ccco1)c1ccc2ccccc2c1`: the inhibition is -1.45%.

On to `O=C(c1ccncc1)N1CC[C@H]2[C@H](CCCN2Cc2ccc(F)cc2)C1`, for which the inhibition was -0.35%.

As to `O=C1CSC2=NCN(c3ccccc3)CN12`, the inhibition was -0.05%.

Regarding `O=C(Oc1ccc(-c2nnco2)cc1)c1ccc(F)c(S(=O)(=O)N2CCOCC2)c1`, the inhibition was -0.14%.

On to `O=C(CCc1ccccc1)Nc1ccc(NC(=O)C2CC2)nc1`, for which the inhibition is -0.05%.

Consider `O=C1C(C=NCC2CCCO2)=C(O)c2ccccc21` (configuration not stated), for which the inhibition is 4.59% (active).

`COc1ccc(N2CC(C(=O)NCCN3C(=O)S/C(=C\c4cccnc4)C3=O)CC2=O)c(OC)c1` (configuration not stated): the inhibition is 4.36% (active).

On to `CCN(c1ccccc1)S(=O)(=O)c1ccc(OCC(=O)N2CCCC2)cc1`, for which the inhibition is 4.72% (active).

With `Cc1nc(-c2ccc(NC(=O)c3cccs3)cc2)cs1`, the inhibition was 3.66% (active).

On to `Cc1ccnc(NC(=O)CNC(=O)c2ccccc2)c1`, for which the inhibition is 6.34% (active).

Consider `Cc1cc(NC(=O)COc2ccccc2C#N)no1`, for which the inhibition is 4.34% (active).

For `O=C(Nc1ccn(Cc2ccccc2)n1)c1cccc(F)c1`, the inhibition was 4.43% (active).

For the compound `Cn1cccc1C(=O)OCC(=O)NCCc1ccccc1`, the inhibition was 0.5%.

Turning to `O=C1[C@@H]2C(c3cccnc3)=NO[C@@H]2C(=O)N1c1ccc(Cl)cc1Cl`, the inhibition was -0.39%.

Consider `Cc1cccc(NC(=O)c2cc3c(C)nn(-c4ccccc4)c3s2)c1`, for which the inhibition is -0.95%.

Consider `CCOc1ccc(N(CC(=O)Nc2c(C)n(C)n(-c3ccccc3)c2=O)S(=O)(=O)c2ccc(Cl)s2)cc1`, for which the inhibition is -1.26%.

Regarding `O=C(NC1CCCCN(Cc2ccc(Cl)cc2)C1=O)c1ccc(Br)cc1` (configuration not stated), the inhibition was -1.64%.

Regarding `CCN(CCCNC(=O)c1ccc2c(c1)NC(=O)CN2C)c1cccc(C)c1`, the inhibition was -0.89%.

Regarding `O=C(NCC1(N2CCCCC2)CCCCC1)c1cccc(S(=O)(=O)Nc2ccccc2Cl)c1`, the inhibition was 3.28%.

Turning to `CC(C)Cc1cc(C(=O)Nc2cc(Br)ccc2O)no1`, the inhibition was 1.06%.

Take `Cc1nc2cc(NCc3cccs3)ccc2n1C`: the inhibition is 2.41%.

As for `CCOc1ccccc1-c1cc(C(=O)N/N=C(\C)c2cccnc2)c2ccccc2n1`, the inhibition was 1.24%.

Consider `COc1cccc(-c2cnc(OC(C)(C)C)nc2OC(C)(C)C)c1`, for which the inhibition was -0.07%.

As to `O=c1c2c(nc3cc(-c4cccc(Cl)c4)[nH]n13)CCCC2`, the inhibition is 13.9% (active).

Consider `O=C(Nc1ncccc1O)c1ccc(C(=O)c2ccccc2)cc1`, for which the inhibition was 69.9% (active).

In the case of `CSc1nc2nc3c(c(=O)n2[nH]1)CCC3`, the inhibition was -0.21%.

Take `COc1ccc2nc(-c3ccccn3)ccc2c1`: the inhibition is 15.7% (active).

Consider `CCNC(=O)c1sccc1-n1cccc1`, for which the inhibition was -0.31%.

As for `Cc1cc(Br)ccc1NC(=S)NC1CCCC1`, the inhibition was 0.19%.

For the compound `Cc1c(C=O)c2ccccc2n1CC(=O)O`, the inhibition was 3.62% (active).

For `COc1ccc(C(=O)NC2CCN(C(=O)Nc3ccc(F)cc3)CC2)cc1`, the inhibition was -0.44%.

With `CN(CC(=O)Nc1ccc(C(N)=O)cc1)S(=O)(=O)c1ccc2c(c1)OCCO2`, the inhibition was -0.16%.

For the compound `O=C(O)Cn1c(Cc2ccccc2)nc2ccccc21`, the inhibition was 0.13%.

With `COc1ccc(C(=O)C2CCCN(C(=O)c3cc(C)on3)C2)cc1F` (configuration not stated), the inhibition was -0.49%.

Consider `O=C(NCCc1ccccc1)c1ccc(NC2=NC3CS(=O)(=O)CC3S2)cc1` (configuration not stated), for which the inhibition is -0.02%.

On to `COC(=O)[C@]12C[C@H](CC(=O)NCc3cccs3)C(=O)N(CCc3ccc(OC)c(OC)c3)C1=C[C@H](C(C)C)O[C@@H]2C1CC1`, for which the inhibition was 0.43%.

As for `COC(=O)c1ccc2nc(-c3ccccc3)c(Cc3ccc(OC)cc3C)n2c1`, the inhibition was 3.05%.

In the case of `O=c1oc(-c2ccccc2NS(=O)(=O)c2ccc(Cl)cc2)nc2ccccc12`, the inhibition is 0.22%.

For `COC(=O)[C@]12C[C@H](CC(=O)NCCc3ccccc3OC)C(=O)N(Cc3ccco3)C1=C[C@H](C(C)C)O[C@@H]2C1CC1`, the inhibition was -0.45%.

As for `Cc1ccc(-n2c(SCC(=O)Nc3cccc4ccccc34)nnc2-c2ccccn2)cc1`, the inhibition was -0.57%.

Consider `COc1cccc(CSc2nnc(-c3cccnc3)n2Cc2ccccc2)c1`, for which the inhibition was 1.04%.

In the case of `COC(=O)[C@]12C[C@H](CC(=O)NCc3ccccc3)C(=O)N(CCC3=CCCCC3)C1=C[C@H](C(C)(C)C)O[C@@H]2C`, the inhibition was -0.82%.

With `CC1CC(C)CN(CCCNC(=O)c2csc3c2CCCCC3)C1` (configuration not stated), the inhibition is 0.43%.

On to `COC(=O)C1CN(CCc2ccccc2)CCS(=O)(=O)N1Cc1cccc(Cl)c1` (configuration not stated), for which the inhibition is -1.7%.

`COc1ccc(CSc2nnc(-c3cccc(C)c3)n2C)cc1`: the inhibition was -0.99%.

Turning to `C#CCNC(=O)C[C@H]1C[C@@]2(C(=O)OC)C(=C[C@H](C(C)C)O[C@@H]2C2CC2)N(Cc2ccco2)C1=O`, the inhibition is 0.65%.

On to `CCOC(=O)N1CCN(S(=O)(=O)c2ccc3c(c2)C(C)C(=O)N3)CC1` (configuration not stated), for which the inhibition is 0.76%.

For the compound `CN1CCN(C(=O)c2ccc(NC(=O)c3ccc(Br)o3)cc2)CC1`, the inhibition is 0.03%.

For the compound `COc1ccc(NCc2nnc(SCc3ccccc3)n2-c2ccc(OC)cc2)cc1`, the inhibition is 0.16%.

As for `COc1ccc(-c2cc(-c3nnc(SCC(=O)Nc4cccc5ccccc45)n3N)[nH]n2)cc1`, the inhibition is -0.22%.

In the case of `CN1CCN(S(=O)(=O)c2ccc(NC(=O)C3CCCO3)cc2)CC1` (configuration not stated), the inhibition was -0.58%.

As for `Nc1ncnc2c1ncn2C1OC(CO)CC1O` (configuration not stated), the inhibition is -1.04%.

Turning to `O=C(Nc1ccc(S(=O)(=O)N2CCCCC2)cc1)c1cnccn1`, the inhibition is 0.17%.

On to `C=C(C)C#CC(Cc1ccccc1)NCC1CC1` (configuration not stated), for which the inhibition is -0.89%.

Turning to `CC(C)(C)C1CCC(=NNC(=O)c2ccc(Br)o2)CC1` (configuration not stated), the inhibition was 2.87%.
